PubChem BioAssay AID1851 (National Center for Advancing Translational Sciences (NCATS), 2009)
The whole screen tested about 16,000 compounds, of which about 2,600 (16%) were called active. Roughly 20% stayed inconclusive and do not appear here. The call rests on the fitted dose curve; in most records, active means well fitted curve in the direction sought with a large enough effect; inconclusive means small, poorly fitted or top-dose-only effect, or effect the other way; inactive means no such curve, though single readings can be large or run the other way. These entries were drawn from the full list.

Target: Cytochrome P450 2D6 (Homo sapiens) (UniProt P10635)
Sequence (P10635 whole entry, looked up): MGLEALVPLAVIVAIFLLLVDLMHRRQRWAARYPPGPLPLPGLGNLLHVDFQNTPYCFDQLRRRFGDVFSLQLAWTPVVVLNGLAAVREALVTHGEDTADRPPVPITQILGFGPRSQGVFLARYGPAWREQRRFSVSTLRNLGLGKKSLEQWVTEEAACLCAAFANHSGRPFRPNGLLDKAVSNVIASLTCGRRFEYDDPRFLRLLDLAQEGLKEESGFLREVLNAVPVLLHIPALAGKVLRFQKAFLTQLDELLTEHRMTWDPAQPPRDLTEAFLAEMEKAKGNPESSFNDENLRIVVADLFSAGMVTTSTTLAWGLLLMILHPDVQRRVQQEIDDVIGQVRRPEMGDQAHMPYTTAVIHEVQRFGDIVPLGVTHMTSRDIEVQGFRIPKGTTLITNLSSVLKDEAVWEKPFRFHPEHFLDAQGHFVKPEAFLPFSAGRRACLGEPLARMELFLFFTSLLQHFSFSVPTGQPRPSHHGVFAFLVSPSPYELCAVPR
Experiment: Cytochrome panel assay with activity outcomes
Conditions: recombinant CYP, pro-luciferin dealkylation, luminescence, p450-cyp2d6; series mostly up to 57.1 µM; activity, negative = inhibition: at the top concentration
On the % scale 0 is the no-effect control and ±100 the full control effect.

activity, negative = inhibition, inactive:
COC(=O)c1cc2c(ccn2-c2ccc(F)cc2)n1CC(C)C 13.8%, COc1ccc(CCN2CC34C=CC(O3)C(C(=O)NCc3ccccc3)C4C2=O)cc1OC (stereo unspecified) 2.38%, CO[C@@H]1COC(=O)[C@H]2CCCN2C(=O)C/C=C\[C@@H](C)[C@H](OC)COC(=O)[C@H]2CCCN2C(=O)C/C=C\[C@H]1C 9.95% [at 11.4 µM], COc1ccc(-c2nc3cnc(N4CCNCC4)nc3n(Cc3cccs3)c2=O)cc1 -6.46%, COc1ccc(-n2c(=O)[nH]cc(C(=O)Nc3ccc4c(c3)OCCO4)c2=O)cc1 3.8%, COc1c(O)cc2c(c1O)[C@@H]1O[C@@H](CO)[C@@H](O)[C@@H](O)[C@@H]1OC2=O -2.8% [at 25.6 µM], N#C[C@H]1CN[C@H](N)N[C@@H]1N 8.31% [at 11.4 µM], O=C1OCc2cccc3cccc1c23 12.5%, COc1ccc(OC)c(S(=O)(=O)N2CCC(C(=O)Nc3ccc(C)c(C)c3)CC2)c1 -12.1%, O=C(O)Cn1ccnc1[N+](=O)[O-] 0.12% [at 11.4 µM], O=C(c1ccco1)N1CCN(C(=O)c2nn3cccnc3c2Cl)CC1 0.557%, CN1CCc2nc(N)nc(-c3nc(N)nc4c3CN(C)CC4)c2C1 8.94% [at 11.4 µM], NS(=O)(=O)c1ccc(CNC(=O)/C=C/c2c(Cl)cccc2Cl)cc1 -21.5%, COc1ccc(NC(=O)N2CCCC3(CCN(C(=O)c4cc(C(F)(F)F)cc(C(F)(F)F)c4)CC3)C2)cc1 3.95%, Cc1ccccc1C1C(C#N)=C2N=C(N)c3c(sc4c3CCCCC4)N2C2=C1C(=O)CC(C)(C)C2 (stereo unspecified) 1.58%, Cc1cc(N2CCOCC2)ncc1[N+](=O)[O-] -3.47%, COc1ccc2nc(SCC(=O)Nc3ccc4c(c3)OCCO4)[nH]c2c1 -22.4%, C/C(Cn1nc([N+](=O)[O-])cc1C)=N\NC(=O)c1ccc(O)cc1O 12.2%, Cc1ccc2nc(NC(=O)COC(=O)CSc3nc(C)cc(C)n3)sc2c1 -23.1%, O=C(Nc1cccc(F)c1)N1CCCC2(CCN(C(=O)c3cnccn3)CC2)C1 0.953%, COc1ccc(/C=N/NC(N)=S)cc1OC(=O)c1cccc2ccccc12 14.2%, CCC/C=C(\CCC)C(NC(=O)c1ccc(-c2ccccc2)cc1)c1ccc(C(=O)OC)cc1 (stereo unspecified) 2.92%, CC1=CC2=NC(=O)CC(C)(C(=O)N(CC(=O)NC(C)(C)C)Cc3cccs3)N2C=C1 (stereo unspecified) -6.53%, CCN(CC)CCCN(Cc1cc2ccc(C)c(C)c2[nH]c1=O)C(=O)NC1CCCCC1 -20.3%, Nc1nc2c(c(=O)[nH]1)CN(CCCN1CCOCC1)CN2 0.904% [at 11.4 µM], O=C(O)[C@@H]1[C@@H](C(=O)NCc2ccccn2)[C@@H]2C=C[C@@H]1O2 8.57% [at 11.4 µM]

AC50, active:
COc1ccc2[nH]cc(CCNc3nc(-c4ccc(N(C)C)cc4)nc4ccccc34)c2c1 7.94 µM, COc1ccc(Nc2ncnc3sc(-c4ccccc4)cc23)cc1 28.2 µM, Cc1ccc(SCc2ccc(C(=O)NCc3ccncc3)cc2)cc1 0.0447 µM, Cc1ccc(C(N)=Nc2ccccc2)cc1 3.16 µM, CCOc1c2ccc(C(=O)NCCc3cccs3)cc2nn1CC 2.24 µM
